# From PubChem BioAssay AID1159580 (chemical genetic matrix, 2015)
# Hit rate of the full screen: of about 5,500 compounds, about 2,000 (36%) were called active. Not shown: some 18% with an inconclusive outcome. This is one part of the list. Values without a mark were called inactive. Rule as the data show it: active = normalized growth mostly below about 0.91 (no sharp cut-off); inconclusive = no clear call, values can overlap the other calls; inactive = mostly above about 0.92.
# Assay: chemical genetic growth profiling, strain panel (AID 1159580);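 also: tested at 20 µM; growth read once vehicle control cultures reached saturation at 30 °C; 1 = growth at the plate median or of vehicle wells; lower values mean less growth of the strain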
# Conditions: growth OD
structure (smiles),measurement,setting,value
O=c1oc2c(O)c(O)cc3c(=O)oc4c(O)c(O)cc1c4c23,normalized growth,"S. cerevisiae deletion strains, locus YJR075W, strain HOC1, hits give low values",0.684 (active)
same,normalized growth,"S. cerevisiae deletion strains, locus YKL009W, strain mrt4, hits give low values",0.978
same,normalized growth,"S. cerevisiae deletion strains, locus YKL068W, hits give low values",0.994
same,normalized growth,"S. cerevisiae deletion strains, locus YKL085W, strain MDH1 (second series), hits give low values",0.972
same,normalized growth,"S. cerevisiae deletion strains, locus YKL085W, strain MDH1, hits give low values",0.972
same,normalized growth,"S. cerevisiae deletion strains, locus YKL160W, strain elf1, hits give low values",0.82 (active)
same,normalized growth,"S. cerevisiae deletion strains, locus YKL190W, strain CNB1, hits give low values",0.712 (active)
same,normalized growth,"S. cerevisiae deletion strains, locus YKR001C, strain vps1, hits give low values",0.54 (active)
same,normalized growth,"S. cerevisiae deletion strains, locus YKR026C, strain gcn3, hits give low values",0.992
same,normalized growth,"S. cerevisiae deletion strains, locus YKR091W, strain srl3, hits give low values",0.924 (active)
same,normalized growth,"S. cerevisiae deletion strains, locus YLL001W, strain dnm1, hits give low values",0.747 (active)
same,normalized growth,"S. cerevisiae deletion strains, locus YLL026W, hits give low values",0.686 (active)
same,normalized growth,"S. cerevisiae deletion strains, locus YLL041C, strain sdh2, hits give low values",0.904 (active)
same,normalized growth,"S. cerevisiae deletion strains, locus YLR027C, strain aat2, hits give low values",0.772 (active)
same,normalized growth,"S. cerevisiae deletion strains, locus YLR039C, strain RIC1, hits give low values",0.407 (active)
same,normalized growth,"S. cerevisiae deletion strains, locus YLR058C, strain SHM2, hits give low values",0.578 (active)
same,normalized growth,"S. cerevisiae deletion strains, locus YLR102C, strain apc9, hits give low values",0.933
same,normalized growth,"S. cerevisiae deletion strains, locus YLR113W, strain HOG1, hits give low values",0.981
same,normalized growth,"S. cerevisiae deletion strains, locus YLR221C, strain rsa3, hits give low values",0.717 (active)
same,normalized growth,"S. cerevisiae deletion strains, locus YLR258W, strain gsy2, hits give low values",0.747 (active)
same,normalized growth,"S. cerevisiae deletion strains, locus YLR262C, strain YPT6 (second series), hits give low values",0.648 (active)
same,normalized growth,"S. cerevisiae deletion strains, locus YLR262C, strain YPT6, hits give low values",0.556 (active)
same,normalized growth,"S. cerevisiae deletion strains, locus YLR268W, strain sec22, hits give low values",0.356 (active)
same,normalized growth,"S. cerevisiae deletion strains, locus YLR320W, strain mms22, hits give low values",0.617 (active)
same,normalized growth,"S. cerevisiae deletion strains, locus YLR330W, strain CHS5, hits give low values",0.584 (active)
same,normalized growth,"S. cerevisiae deletion strains, locus YLR342W, strain FKS1 (second series), hits give low values",0.401 (active)
same,normalized growth,"S. cerevisiae deletion strains, locus YLR342W, strain FKS1, hits give low values",0.628 (active)
same,normalized growth,"S. cerevisiae deletion strains, locus YLR357W, strain rsc2, hits give low values",0.627 (active)
same,normalized growth,"S. cerevisiae deletion strains, locus YLR370C, strain arc18, hits give low values",0.422 (active)
same,normalized growth,"S. cerevisiae deletion strains, locus YLR371W, strain rom2, hits give low values",0.605 (active)
same,normalized growth,"S. cerevisiae deletion strains, locus YLR384C, strain iki3, hits give low values",0.724 (active)
same,normalized growth,"S. cerevisiae deletion strains, locus YLR418C, strain cdc73, hits give low values",0.366 (active)
same,normalized growth,"S. cerevisiae deletion strains, locus YML016C, strain PPZ1, hits give low values",0.626 (active)
same,normalized growth,"S. cerevisiae deletion strains, locus YML032C, strain rad52, hits give low values",0.66 (active)
same,normalized growth,"S. cerevisiae deletion strains, locus YML120C, strain ndi1, hits give low values",0.581 (active)
same,normalized growth,"S. cerevisiae deletion strains, locus YML124C, strain tub3, hits give low values",0.778 (active)
same,normalized growth,"S. cerevisiae deletion strains, locus YMR058W, strain fet3, hits give low values",0.848 (active)
same,normalized growth,"S. cerevisiae deletion strains, locus YMR078C, strain ctf18, hits give low values",0.875 (active)
same,normalized growth,"S. cerevisiae deletion strains, locus YMR125W, strain sto1, hits give low values",1
same,normalized growth,"S. cerevisiae deletion strains, locus YMR129W, hits give low values",0.886 (active)
same,normalized growth,"S. cerevisiae deletion strains, locus YMR205C, strain PFK2, hits give low values",0.685 (active)
same,normalized growth,"S. cerevisiae deletion strains, locus YMR223W, strain ubp8, hits give low values",0.612 (active)
same,normalized growth,"S. cerevisiae deletion strains, locus YMR231W, strain pep5, hits give low values",0.728 (active)
same,normalized growth,"S. cerevisiae deletion strains, locus YMR263W, strain SAP30, hits give low values",0.616 (active)
same,normalized growth,"S. cerevisiae deletion strains, locus YMR307W, strain GAS1, hits give low values",0.731
same,normalized growth,"S. cerevisiae deletion strains, locus YNL067W, strain RPL9B, hits give low values",0.572 (active)
same,normalized growth,"S. cerevisiae deletion strains, locus YNL071W, strain lat1, hits give low values",0.86 (active)
same,normalized growth,"S. cerevisiae deletion strains, locus YNL128W, strain TEP1, hits give low values",0.558 (active)
same,normalized growth,"S. cerevisiae deletion strains, locus YNL153C, strain GIM3, hits give low values",0.492 (active)
same,normalized growth,"S. cerevisiae deletion strains, locus YNL183C, strain NPR1, hits give low values",0.922
same,normalized growth,"S. cerevisiae deletion strains, locus YNL209W, strain ssb2, hits give low values",0.444 (active)
same,normalized growth,"S. cerevisiae deletion strains, locus YNL233W, strain BNI4, hits give low values",0.594 (active)
same,normalized growth,"S. cerevisiae deletion strains, locus YNL248C, strain rpa49, hits give low values",0.912
same,normalized growth,"S. cerevisiae deletion strains, locus YNL250W, strain rad50, hits give low values",0.947
same,normalized growth,"S. cerevisiae deletion strains, locus YNL271C, strain bni1, hits give low values",0.885 (active)
same,normalized growth,"S. cerevisiae deletion strains, locus YNL298W, strain CLA4, hits give low values",0.907 (active)
same,normalized growth,"S. cerevisiae deletion strains, locus YNL307C, strain MCK1, hits give low values",0.787 (active)
same,normalized growth,"S. cerevisiae deletion strains, locus YNL322C, strain KRE1 (second series), hits give low values",0.685 (active)
same,normalized growth,"S. cerevisiae deletion strains, locus YNR049C, strain mso1, hits give low values",0.896 (active)
same,normalized growth,"S. cerevisiae deletion strains, locus YNR052C, strain pop2, hits give low values",0.365 (active)
same,normalized growth,"S. cerevisiae deletion strains, locus YOL012C, strain htz1",0.268
same,normalized growth,"S. cerevisiae deletion strains, locus YOL147C, strain pex11, hits give low values",0.658 (active)
same,normalized growth,"S. cerevisiae deletion strains, locus YOR001W, strain rrp6, hits give low values",0.735 (active)
same,normalized growth,"S. cerevisiae deletion strains, locus YOR061W, strain CKA2, hits give low values",0.618 (active)
same,normalized growth,"S. cerevisiae deletion strains, locus YOR069W, strain VPS5, hits give low values",0.69 (active)
same,normalized growth,"S. cerevisiae deletion strains, locus YOR070C, strain gyp1, hits give low values",0.593 (active)
same,normalized growth,"S. cerevisiae deletion strains, locus YOR080W, strain dia2, hits give low values",0.638 (active)
same,normalized growth,"S. cerevisiae deletion strains, locus YOR083W, strain WHI5, hits give low values",0.717 (active)
same,normalized growth,"S. cerevisiae deletion strains, locus YOR106W, strain vam3, hits give low values",0.507 (active)
same,normalized growth,"S. cerevisiae deletion strains, locus YOR136W, strain idh2, hits give low values",0.796 (active)
same,normalized growth,"S. cerevisiae deletion strains, locus YOR144C, strain elg1, hits give low values",0.68 (active)
same,normalized growth,"S. cerevisiae deletion strains, locus YOR184W, strain ser1, hits give low values",0.538 (active)
same,normalized growth,"S. cerevisiae deletion strains, locus YOR231W, strain MKK1, hits give low values",0.972
same,normalized growth,"S. cerevisiae deletion strains, locus YOR265W, strain rbl2, hits give low values",0.771 (active)
same,normalized growth,"S. cerevisiae deletion strains, locus YOR270C, strain vph1, hits give low values",0.467 (active)
same,normalized growth,"S. cerevisiae deletion strains, locus YOR290C, strain snf2, hits give low values",0.167 (active)
same,normalized growth,"S. cerevisiae deletion strains, locus YOR316C, strain cot1, hits give low values",0.852 (active)
same,normalized growth,"S. cerevisiae deletion strains, locus YPL051W, strain arl3, hits give low values",0.627 (active)
same,normalized growth,"S. cerevisiae deletion strains, locus YPL055C, strain LGE1, hits give low values",0.624 (active)
same,normalized growth,"S. cerevisiae deletion strains, locus YPL078C, strain atp4, hits give low values",0.767 (active)
same,normalized growth,"S. cerevisiae deletion strains, locus YPL106C, strain sse1, hits give low values",0.809 (active)
same,normalized growth,"S. cerevisiae deletion strains, locus YPL240C, strain hsp82, hits give low values",0.864 (active)
same,normalized growth,"S. cerevisiae deletion strains, locus YPL241C, strain CIN2, hits give low values",0.816 (active)
same,normalized growth,"S. cerevisiae deletion strains, locus YPL256C, strain CLN2, hits give low values",1.01
same,normalized growth,"S. cerevisiae deletion strains, locus YPR119W, strain clb2, hits give low values",0.947
same,normalized growth,"S. cerevisiae deletion strains, locus YPR141C, strain kar3, hits give low values",0.987
same,normalized growth,"S. cerevisiae deletion strains, locus YPR163C, strain tif3, hits give low values",0.876 (active)
same,normalized growth,"S. cerevisiae deletion strains, locus YPR167C, strain met16, hits give low values",0.725 (active)
same,normalized growth,"S. cerevisiae deletion strains, strain wtn01, hits give low values",0.511 (active)
same,normalized growth,"S. cerevisiae strains, strain wild type, hits give low values",0.605 (active)
